This is an account of results in PubChem BioAssay AID463173 (ICCB-Longwood Screening Facility, Harvard Medical School, 2010).

Screen size: about 52,000 compounds; about 1,700 (3.3%) were called active. This is one part of a sample in which actives are shown more often than they occur. A number with no mark means an inactive call. Cut-off read from the data, not from the text of the source: active = survival mostly below about 52% (no sharp cut-off); inactive = mostly above about 56%.

The subject of the test is Wild type. The experiment in a line: growth inhibition of S. aureus wild type versus tarO mutant, primary screen, teichoic acid synthesis inhibitors, RN4220, OD600 (AID 463173). The conditions noted are these: S. aureus RN4220 wild type/DeltatarO growth, OD600, 18 h, stronger effect = lower value, screened at 18.75 µg/mL (by protocol).
For `CCOC(=O)c1nc(Nc2ccc(C(C)=O)cc2)c2ccccc2n1`, the survival is 81%. The figure for `O=C(Nc1ccccc1C(=O)OCc1cc(=O)n2c3c(sc2n1)CCCC3)c1ccc(Cl)cc1` is -3% (active); for `O=C(NCc1ccccn1)c1cc2n(n1)C(C(F)(F)F)CC(c1ccco1)N2` (stereo not given) it is 108%; for `COc1ccc2c(c1)c1c(c(=O)n(CCc3ccccc3)c(=O)n1Cc1ccc(F)cc1)n2C` it is 1% (active). Take `COc1ccc2c(CNCc3cccs3)c(C(=O)O)n(Cc3ccccc3F)c2c1`: the survival was 89%. As to `Cc1nc2ccc(S(=O)(=O)NC(C(=O)NCc3ccccc3Cl)C(C)C)cc2s1` (stereo not given), the survival is 85%. The result for `COc1ccc(/C=C\c2onc(C)c2S(=O)(=O)N2CCC(C(=O)Nc3ccc(C)c(F)c3)CC2)cc1` reads 93%.

`CCN(c1ccccc1)S(C)(=O)=O`: the survival is 101%.

In the case of `O=C(Nc1cccnc1Cl)c1cc(-c2ccc(Cl)cc2)on1`, the survival is 83%. The result for `COc1ccccc1C(=O)n1nc(-c2ccccc2)nc1NCc1ccc(Cl)cc1` reads 66%; that for `COc1cccc(Nc2nc3ccccc3c3nncn23)c1`, 84%. The result for `COC(=O)CSc1n[nH]c(CNc2cccc(C)c2)n1` reads 108%.

Consider `O=C1CC(CSc2nnnn2-c2ccccc2)=NN1`, for which the survival was 128%. The result for `N#Cc1c(/N=C/c2ccc3c(c2)OCO3)oc(-c2ccccc2)c1-c1ccccc1` reads 115%; that for `CC(C(=O)Nc1ccc(F)c(Cl)c1)N1Cc2ccccc2C1=O` (stereo not given), 0% (active).

In the case of `CC(C)c1cc2cc(/C=C/C(=O)O)c(O)cc2o1`, the survival is 39%. Turning to `CCOc1cc(C2CC(=O)Nc3c2c(C)nn3-c2nc(C)cc(C)n2)ccc1O` (stereo not given), the survival is 83%. The figure for `Cc1cc(C)cc(NC(=O)CN2C(=O)COc3ccc(S(=O)(=O)Nc4ccccc4)cc32)c1` is 98%; for `Cc1cccc(Cn2c(=O)n3nc(-c4ccccc4)nc3c3ccccc32)c1` it is -24% (active); for `Cc1ccc(CNC(=O)CCCN2C(=O)CCn3nc(-c4cn(C)c5ccccc45)cc32)cc1` it is 76%. Regarding `Cc1ccc(NC(=O)c2ccc(CN3CC(=O)N4CCCCC4C3=O)cc2)cc1C` (stereo not given), the survival was 73%. The result for `CCc1cccc(C)c1NC(=O)CN1C(=O)C2(SCC(=O)N2c2cccc(F)c2)c2ccccc21` (stereo not given) reads 136%; that for `COc1ccccc1Nc1nc2ccc(Cl)cc2nc1-n1nc(C)cc1C`, 138%; that for `COC(=O)c1sccc1S(=O)(=O)N(CC(=O)NCc1ccc(C)cc1)c1ccc(C)c(C)c1`, 74%. The figure for `Cc1cc(C)cc(OCC(=O)Nc2nc(-c3ccc(F)cc3)ns2)c1` is 89%.
